The values that follow come from the OligoGym collection.
Further: reference of the scale not given here.

One assay has as its target C19orf26. The assay is described as follows: pooled miR-30 sensor sort-seq; sequence = guide strand. The following applies: shRNA.
TCGTGGATGGTGACAATCTTGA came in with a sensor-assay potency score (higher = more potent) of -1.35.

On to TCCGTCAGTGTGTACCGGCGAC, for which the sensor-assay potency score (higher = more potent) is -0.95.

As for TTGACCTTGAAATAGGGGCTGG, the sensor-assay potency score (higher = more potent) is -0.605.

Turning to TCATTGAAGGAGACCCGGCGGC, the sensor-assay potency score (higher = more potent) is -0.71.

Sequence TGAGTCACACTCGTGGATGGTG returned a sensor-assay potency score (higher = more potent) of -0.617.

For the sequence TTGTCCAGGTAGGTGGTGGTGG, the sensor-assay potency score (higher = more potent) was -0.893.

On to TTGCAGAGGAGCAGGACGCCAG, for which the sensor-assay potency score (higher = more potent) is -1.16.

TTCCACTTCTTGACCTTGAAAT gave a sensor-assay potency score (higher = more potent) of -1.35.

As to TTCGGTCTCCGCATCCTGGCAC, the sensor-assay potency score (higher = more potent) was -0.126.

In another assay the target is C19orf33. The assay is described as above. The following applies: shRNA.
TCTCGTGCTGCTTGGAGCCAGC gave a sensor-assay potency score (higher = more potent) of -1.2.

TTCTTCTTCACTTTGGGCTTCT had a sensor-assay potency score (higher = more potent) of 0.272.

The sequence AAGAGCTGTGGTGTCCTTGCTT registered a sensor-assay potency score (higher = more potent) of 0.114.

The sequence TGAGCTTGGGATCTCCCCCGTG showed a sensor-assay potency score (higher = more potent) of -0.899.

Sequence AACTTTGTGGGGACTGAGCTTG returned a sensor-assay potency score (higher = more potent) of -0.364.

In the case of TTCACTTTGGGCTTCTTGGCCT, the sensor-assay potency score (higher = more potent) is -0.157.

On to ATCCGTGTCCGAATCGCTGGAG, for which the sensor-assay potency score (higher = more potent) was -0.418.

Consider TTCTCCTTCTTCTTCACTTTGG, for which the sensor-assay potency score (higher = more potent) is -0.173.

Consider TCTCCTTCTTCTTCACTTTGGG, for which the sensor-assay potency score (higher = more potent) was -0.407.

TCCGAATCGCTGGAGCTGCTGC displayed a sensor-assay potency score (higher = more potent) of -0.94.

Sequence ACATCCGTGTCCGAATCGCTGG showed a sensor-assay potency score (higher = more potent) of -1.43.

Regarding TCCGTGTCCGAATCGCTGGAGC, the sensor-assay potency score (higher = more potent) was -1.74.

For the next assay, the target named is C19orf43. The description is as above. The following applies: shRNA.
TACTTGTTAATACCTCATCCTC registered a sensor-assay potency score (higher = more potent) of -0.735.

Sequence TTGGCTACTATTCCCGTCTTGA gave a sensor-assay potency score (higher = more potent) of 0.118.

Take ATCATCGTCACCGCACTGGTGA: the sensor-assay potency score (higher = more potent) is -0.305.

In turn, TTATCATCGTCACCGCACTGGT had a sensor-assay potency score (higher = more potent) of -1.04.

The sequence AACAGCTCCAGGAAGCTGCCGT showed a sensor-assay potency score (higher = more potent) of -0.55.

With TAATACCTCATCCTCCGTCTTC, the sensor-assay potency score (higher = more potent) was -0.695.

TAAATAGTTATGTACATCGCAG came in with a sensor-assay potency score (higher = more potent) of -0.74.

For the sequence TTGAACAGCTCCAGGAAGCTGC, the sensor-assay potency score (higher = more potent) was -0.652.

TGTTCTATGAAGTCTCACGAGG returned a sensor-assay potency score (higher = more potent) of -1.02.

For TTTATCATCGTCACCGCACTGG, the sensor-assay potency score (higher = more potent) is 0.198.

TTGGCGAACAAGTTCACGCCGC returned a sensor-assay potency score (higher = more potent) of -0.437.

TTGAGGGCTAGTTTGTTCCCGC gave a sensor-assay potency score (higher = more potent) of -0.869.

The target of another assay is C19orf48. The description is as above. Particulars: shRNA.
The sequence TAGGCCTGGTCACAATAGGGAA came in with a sensor-assay potency score (higher = more potent) of -1.64.

TGTCCTTGAGAGCCAGGCCCAG: the sensor-assay potency score (higher = more potent) is -1.6.

Consider TTATCCACCTTCTCCTGGGTGT, for which the sensor-assay potency score (higher = more potent) was -0.455.

Regarding CCACTTATCCACCTTCTCCTGG, the sensor-assay potency score (higher = more potent) is -1.46.

Regarding TGGAGCACCAGGCCAGGCGGTG, the sensor-assay potency score (higher = more potent) is -1.89.

On to TTGGGTCCCAGCATGAGCCTGG, for which the sensor-assay potency score (higher = more potent) was -0.0945.

Sequence TCTCCTGGGTGTGTGGCTCAGC showed a sensor-assay potency score (higher = more potent) of -0.768.
